Each structure is given as a SMILES string.

The test has as its target Shiga toxin 2 (Escherichia coli O157:H7) (UniProt P09385+P09386). The test is described as follows: E. coli 0.157:H7 Shiga Toxin SOP - stx2 screening assay. Format: functional. More on the design: scale not given: direction of the effect not stated beside the values. The settings on record: 30 µM.
Consider `CCC1CN(C(=O)c2ccccc2N2CCCC2)CCN1C(C)C` (stereo unspecified), for which the Percent Effect came out at 12.2%.
As to `Cc1ccc2c(ccn2CCC(=O)O)c1`, the Percent Effect is -8.69%.
Then `CN(Cc1ccco1)C(=O)CN1CCCCC1Cn1cccn1` (stereo unspecified), with -5.72%; and `COc1ccc(C(O)CNC(=O)NCc2csc(C)n2)cc1` (stereo unspecified), with -23.7%.
With `c1cnnc(N2CCCC(NCc3nnc(-c4ccco4)o3)C2)c1` (stereo unspecified) the figure was -79.7%; with `CC(C)Nc1nc2c(cc1C(=O)N(C)C)CCNCC2`, -0.0143%.

(Values after ChEMBL document CHEMBL3988442, “University of Dundee, Small-Polar-MMV Screening Library” (2021).)
